In the library only some 12% were active in any assay of this set; here they are far more common.
JMJD2A Tudor inh: JMJD2A Tudor domain (human) inhibition; Potency, µM (series often up to 114 µM), inactives show top-dose activity change, negative = inhibition, hits mostly inhibitors; AlphaScreen JMJD2A-Tudor / H3K4me3 peptide binding; O75164; actives 4.4% (n = 390,000); note: potency is the fitted concentration of half-maximal effect; % is set by controls: 0 for no effect and ±100 for the full control effect; nearly all actives have a fitted effect of over 50% in size
PI5P4Ka inh: inhibitors of human PI5P4K alpha | P48426 | PI5P4Kalpha enzyme, ADP-Glo luminescence, 60 min; hits give low values | max response, % | actives 1.2% (n = 330,000) | AID 652105; active = max response of -50% or lower; inconclusive = between -30% and -50%; inactive = -30% or higher; note: value at the top dose of about 77 µM; % is set by controls: 0 for no effect and ±100 for the full control effect
Target sequence (P48426 whole entry, looked up): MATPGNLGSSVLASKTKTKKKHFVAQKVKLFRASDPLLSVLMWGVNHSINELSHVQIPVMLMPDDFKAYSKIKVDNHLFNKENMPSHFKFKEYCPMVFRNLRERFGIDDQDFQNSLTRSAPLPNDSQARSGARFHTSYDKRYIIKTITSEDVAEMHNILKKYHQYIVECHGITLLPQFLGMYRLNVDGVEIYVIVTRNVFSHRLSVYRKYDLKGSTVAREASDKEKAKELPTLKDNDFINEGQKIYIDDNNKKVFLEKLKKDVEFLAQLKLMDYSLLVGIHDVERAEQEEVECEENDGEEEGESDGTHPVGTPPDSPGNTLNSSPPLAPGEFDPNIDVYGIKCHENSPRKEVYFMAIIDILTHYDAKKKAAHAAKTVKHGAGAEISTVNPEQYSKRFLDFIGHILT
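Luminescence from ADP-Glo served as readout of PI5P4Kalpha activity in a qHTS format. Reaction: enzyme, substrate, compound, ATP at 5 microM final, 60 min at RT.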
PLK1 PBD block: inhibitors of human PLK1 polo-box domain binding; P53350; Plk1 PBD binding of FITC phosphopeptide, fluorescence polarization; Potency, µM, without a hit: max response, negative = inhibition, most hits filed as inhibitors; actives 2.8% (n = 360,000); note: potency is the fitted concentration of half-maximal effect; series mostly up to about 57 µM; % is set by controls: 0 for no effect and ±100 for the full control effect; nearly all actives have a fitted effect of over 65% in size
HP1b binding inh: inhibitors of HP1-beta chromodomain binding to methylated histone tails. AlphaScreen HP1-beta / biotin-H3K9me3 peptide binding. actives 0.56% (n = 390,000). Potency, µM (titrated, usually from 114 µM), without a hit: at the highest dose activity change, negative = inhibition, usual class: inhibitors; note: potency is the fitted concentration of half-maximal effect; nearly all actives have a fitted effect of over 70% in size
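Compound inhibition of the preformed complex between 50 nM HP1-beta and 50 nM biotinylated H3K9me3 peptide was read by AlphaScreen. Buffer was PBS pH 7.4 with 0.01% Tween-20. Incubations ran 30 min at room temperature, with 10 ug/mL donor/acceptor beads.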
G9a block: G9a (human) methyltransferase inhibition. Q96KQ7. G9a H3K9 monomethylation, AlphaScreen, 2 h. Potency, µM (highest dose often 102 µM), for the others: at the top dose activity, negative = inhibition, hits mostly inhibitors. actives 8.8% (n = 350,000). AID 504332; note: potency is the fitted concentration of half-maximal effect; % is set by controls: 0 for no effect and ±100 for the full control effect; nearly all actives have a fitted effect of over 75% in size
Target sequence (Q96KQ7 913-1193 limits assumed): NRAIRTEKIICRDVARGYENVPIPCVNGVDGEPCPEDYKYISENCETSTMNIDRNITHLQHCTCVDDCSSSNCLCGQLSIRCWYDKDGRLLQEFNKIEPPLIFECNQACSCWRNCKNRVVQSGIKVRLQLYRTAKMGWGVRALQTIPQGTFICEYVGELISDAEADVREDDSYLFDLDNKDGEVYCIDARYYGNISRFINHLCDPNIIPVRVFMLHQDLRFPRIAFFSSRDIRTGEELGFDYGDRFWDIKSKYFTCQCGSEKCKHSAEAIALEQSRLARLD
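AlphaScreen detection with an anti-monomethyl H3K9 antibody quantified product after a 2 h room-temperature reaction containing 500 nM biotinylated H3K9 peptide, 20 µM SAM and 20 nM enzyme, which had been preincubated 15 min with compound.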
BAZ2B inh: inhibitors of human BAZ2B bromodomain. AID 504333. Potency, µM (top dose mostly 114 µM), for inactives: at the top dose activity change, negative = inhibition, actives largely listed as inhibitors. Q9UIF8. AlphaScreen BAZ2B-H3K14Ac peptide displacement. actives 4.4% (n = 360,000); note: potency is the fitted concentration of half-maximal effect; % is set by controls: 0 for no effect and ±100 for the full control effect; nearly all actives have a fitted effect of over 60% in size
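In this displacement format the biotinylated H3(5-23) peptide acetylated at Lys14 serves as ligand at 50 nM, with BAZ2B at 50 nM in PBS pH 7.4 containing 0.01% Tween-20. Donor and acceptor beads are 10 ug/mL final.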
* hit, by the source's call; ? = inconclusive; . = no result given; [ ] = dose if it differs, or a comment. Unless noted, calls come from the whole dose curve; as a rule, active = well fitted curve in the direction sought with a large enough effect; inconclusive = small, poorly fitted or top-dose-only effect, or another doubt; inactive = no such curve, though single readings can be large; an effect the other way counts as inactive or inconclusive.

SMILES | JMJD2A Tudor inh | PI5P4Ka inh | PLK1 PBD block | HP1b binding inh | G9a block | BAZ2B inh
Cc1ccc(C)c(S(=O)(=O)N2CCN(CC(=O)NC(=O)NCc3ccco3)CC2)c1 | 50µM* | ? | ? | ? | -33% | -25%
CCN(CC)CCN(CC(=O)N(C1CCCCC1)C1CCCCC1)C(=O)c1cccnc1 | -9% | 0 | -1% | 36% | 50µM* | ?
COc1ccc(-n2c(SCC(=O)N3CCc4ccccc43)nc3c([nH]c4ccccc43)c2=O)cc1 | -9% | . | . | 23%[57 µM] | 0%[59 µM] | 1%
N#CC1=C(S)N(c2ccccc2)C(c2ccc(-c3cccc(Cl)c3)o2)NC1=O (stereo not given) | ? | -30 | 24µM* | -15% | ? | ?
COc1ccccc1NC(=S)NCc1ccccc1 | -12% | -1 | 0% | 42% | 17%[59 µM] | 12%[0.457 µM]
COc1cc(OC)c2c(-c3ccccc3)cc(=O)oc2c1C(CC(=O)N1CCN(c2ccccc2)CC1)c1ccc(N(C)C)cc1 (stereo not given) | 6.3µM* | 3 | 0% | ? | ? | 8.9µM*
O=C1NC(=O)c2cc(Oc3ccc([N+](=O)[O-])cc3)ccc21 | -6% | -17 | -1% | 23% | 17% | -9%
Cc1ccccc1CNC(=O)c1ccccc1NC(=O)c1nsc2ccccc12 | -15% | . | . | 15%[57 µM] | 31%[59 µM] | 1%
Cc1cc(C)n2c(SCC(=O)Nc3ccc(F)cc3)nnc2n1 | -2% | -9 | 21µM* | ? | 11µM* | -2%
CCN(CC)CCCCN1c2ccccc2Sc2ccccc21 | ? | 5 | -2% | -20% | ? | ?
CCSc1ncnc2c1sc1nc(-c3ccco3)c3c(c12)CC(C)(C)OC3 | . | . | . | . | . | -2%
CC1(C)C2CCC(C2)C1(C)NC(=O)CN1CCN(Cc2ccccc2)CC1 (stereo not given) | 1.4µM* | 3 | -7% | 16µM* | 5.6µM* | 28µM*
Cc1ccc(S(=O)(=O)N2CCC(=O)c3ccccc32)cc1 | . | -5 | -6% | . | . | .
CCOc1ccc(Br)cc1/C=N/O | -1% | . | -1% | 16% | 4%[59 µM] | 2%
Cc1nnc(SCC(=O)Nc2nccs2)[nH]c1=O | -16%[11.4 µM] | ? | 21µM* | 17% | . | 2%
Cc1ccc(-c2ccc(/C=N\NC(=O)c3cc4c(ccc5ccccc54)o3)o2)cc1[N+](=O)[O-] | -32% | ? | -2% | 14% | . | 2%
CCOc1ccc(-c2cc(C(=O)Oc3ccc(C#N)cc3)no2)cc1 | 6% | . | . | 65% | -4%[59 µM] | 3%
COc1ccc(Cl)cc1NC(=O)c1c(NCc2ccc(C)o2)sc2c1CCCCC2 | ? | . | . | -19% | ? | -26%
O=C(C1=C(O)C(=O)N(CC2CCCO2)C1c1ccccc1F)c1ccco1 (stereo not given) | -17% | 2 | -8% | 12% | 40µM* | -11%
COc1cc(/C=N/Nc2ccccc2C(F)(F)F)ccc1O | 56µM* | 2 | ? | ? | . | -35%
CCOC(=O)C1CCN(C(=O)CSCc2nc(-c3ccc(OCC)cc3)oc2C)CC1 | -25% | 3 | -8% | -2% | -13%[59 µM] | -8%
COC(=O)c1cc(O)cc(OC)c1Oc1cc(C)cc(O)c1C(=O)O | 20µM* | ? | -11% | ? | ? | 8.9µM*
CCc1cc(C(=O)N2CCOCC2)c(NC2=NS(=O)(=O)c3ccccc32)s1 | -4% | 1 | 0% | 40% | 89µM* | -37%
Cc1cccc(OCC(=O)Nc2ccc(C(=O)c3ccc(C(=O)O)cc3)cc2)c1 | -34% | ? | -10% | 11% | -1% | -20%
COc1ccc(/C=N/n2cncn2)cc1COc1ccc(NC(C)=O)cc1 | 50µM* | -9 | 27µM* | -4% | 2%[12.7 µM] | 7%
SMILES | JMJD2A Tudor inh | PI5P4Ka inh | PLK1 PBD block | HP1b binding inh | G9a block | BAZ2B inh
Cc1ccc(C)c(N2CCN(C(=O)c3cc4c(=O)oc5ccccc5c4s3)CC2)c1 | 4% | . | . | 31% | -1%[59 µM] | 1%
COc1cc(/C=N/n2cnnc2)ccc1OC(=O)c1cccnc1 | ? | ? | 7.5µM* | -7% | 4%[12.7 µM] | 10%
O=C(CN1CCN(C(=O)C2COc3ccccc3O2)CC1)Nc1ccc(F)cc1 (stereo not given) | -3% | 1 | 3% | 40% | . | 2%
CCOC(=O)CCc1cc(F)c(S(=O)(=O)N2CCN(S(=O)(=O)c3ccc4c(c3)OCCO4)CC2)cc1F | -15% | . | . | . | . | .
C=CCn1c(SCC(C)=O)nc2scc(-c3ccc(C)o3)c2c1=O | ? | 0 | -3% | 20% | 45µM* | 6%
COc1cc(/C=C2\SC(=S)N(NC(=O)c3ccc(O)cc3)C2=O)ccc1O | ? | -22 | 42% | 56µM* | -47%[12.7 µM] | 40µM*
CCOc1cc(C(=S)N2CCC(O)CC2)ccc1OS(=O)(=O)c1ccc(Br)cc1 | ? | . | ? | ? | 8.9µM* | ?
O=C(Nc1ccccc1Cl)C1CCCN(c2ncnc3c2nc2n3CCCCC2)C1 (stereo not given) | -17% | 7 | -2% | 33% | 24% | -23%
O=C(NCc1ccco1)C1CCCN1C(=O)Nc1ccc(Cl)cc1 (stereo not given) | 14µM* | -30 | 12µM* | -4% | 2% | .
COc1ccc(Nc2ccnc3ccccc23)cc1 | -11% | ? | -1% | 35% | -38%[59 µM] | -8%
S=C(NCCCc1cnc[nH]1)NCCCN(Cc1ccc(Cl)cc1)c1ccc(Br)cc1 | 4.5µM* | . | . | 32µM* | . | .
C#CCOCCOCCOCCNc1nc(N2CCN(C(=O)[C@H](CCCCN)n3cc([C@@H](N)CO)nn3)CC2)nc(N2CCN(C(=O)[C@H](Cc3ccc(O)cc3)n3cc([C@@H](N)CC(C)C)nn3)CC2)n1 | 56µM* | -6 | -3% | 26% | ? | 32µM*
Cc1cccc(S(=O)(=O)NC(=O)C2(C)CCN2C(=O)Cc2ccc(Cl)cc2Cl)c1 (stereo not given) | . | -1 | 1% | . | . | .
O=C(COc1ccc(Cl)cc1)NCCNC(=O)c1ccccn1 | -8% | -5 | -14% | 7% | 17% | 0%
COc1ccc(C2c3sc(=O)[nH]c3SC3C4CCC(C4)C23)cc1OC (stereo not given) | ? | -18 | ? | ? | 8.9µM* | ?
COc1ccccc1N1CCN(CCCCCCOc2ccc(F)cc2)CC1 | -34% | 0 | -19% | 1% | 50µM* | -37%
COc1cc(C(=S)N2CCOCC2)cc(OC)c1OS(=O)(=O)c1ccc(NC(C)=O)cc1 | -18% | . | -2% | 19% | -31%[59 µM] | -6%
CN(CC(=O)Nc1cccc(F)c1)C(=O)CNS(=O)(=O)c1ccc(N(C)C)c([N+](=O)[O-])c1 | ? | -15 | 15µM* | -12% | 50µM* | 71µM*
O=C(O)c1ccc2c(c1)S(=O)(=O)c1ccccc1C2=O | -18% | -74* | -4% | 39% | 45µM* | -32%
C=CCn1c(O)c(N=NC(=S)Nc2ccc(OC)cc2)c2ccccc21 | ? | 18 | 0% | ? | 28µM* | ?

Screens: PubChem, National Center for Advancing Translational Sciences (NCATS)
